Screen size: about 330,000 compounds; about 940 (0.28%) were called active. This is one part of a sample in which actives are shown more often than they occur. Unmarked numbers belong to inactive results. No stated cut-off is given here; in the data, active means inhibition above about 12%; inactive means the rest.
Assay: reduced growth of AddAB-expressing E. coli cells – absorbance, AddAB inhibitor project, primary screen (AID 435030);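 further: 0% = vehicle wells of infected cells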
Details: E. coli expressing H. pylori AddAB, at 11.9 µM, hits give high values

Row | Compound | inhibition
1 | CC(=O)N(O)CCCCCNC(=O)CCC(=O)N(O)CCCCCNC(=O)CCC(=O)N(O)CCCCCNC(=O)CCC(=O)O | 22% (active)
2 | Cc1occc(=O)c1OCc1c(Cl)cccc1Cl | -0.74%
3 | CCn1c(=O)c([N+](=O)[O-])c(NCc2ccc3c(c2)OCO3)c2ccccc21 | -0.08%
4 | Cc1cn(C2OC[C@@H](O)[C@@H]2CO)c(=O)[nH]c1=O (some centres undefined) | 0.5%
5 | O=C(Cn1cc(C(=O)c2cccs2)c2ccccc21)NCc1cccs1 | -0.41%
6 | N#Cc1ccc(OCCN2C(=O)NC3(CCSC3)C2=O)cc1 (centres undefined) | -2.01%
7 | CC1CN(C(=S)Nc2ccccc2F)CC(C)O1 (centres undefined) | -1.09%
8 | O=c1oc2c(Cl)cc(Cl)cc2cc1-c1nnc(Nc2ccccc2F)s1 | -1.06%
9 | COc1ccc(C(=O)NCC(=O)N/N=C/c2ccc([N+](=O)[O-])o2)cc1OC | 9.43%
10 | O=C1N[C@H](Cc2ccccc2)C(=O)N[C@H]1Cc1cn(S(=O)(=O)c2ccccc2)c2ccccc12 | 3.88%
11 | O=C1CCCC(O)=C1N=Nc1ccc2ncsc2c1 | 1.13%
12 | Cc1ccc(O)c(NC(=O)c2cc(-c3ccco3)on2)c1 | 2.66%
13 | CCOC(=O)N1CCC(Nc2c(NCCCN3CCN(c4ccc(OC)cc4)CC3)c(=O)c2=O)CC1 | 2.85%
14 | Cc1nc2ccccc2nc(=O)c1NNc1ccc([N+](=O)[O-])cc1 | 0.52%
15 | Cc1ccc(C23CC4CC(CC(C(=O)NCC(=O)O)(C4)C2)C3)cc1 | 1.92%
16 | CCOc1ccc(C(C)=O)cc1COC(=O)CNC(=O)c1cccs1 | 3.06%
17 | FC(F)(F)c1ccc2nnc(-c3c(Cl)cccc3Cl)n2c1 | 2.64%
18 | COc1ccc(Br)cc1/C=N/Nc1ccc(Cl)c(C(=O)O)c1 | 1.8%
19 | O=C(Cc1ncc(C(F)(F)F)cc1Cl)Nc1cccc(Br)c1 | 0.17%
20 | Brc1ccc(CN2CC[C@H]3C=CCc4cccc(c43)C2)cc1 | 4.02%
21 | CC1(C)CC(N2CCN(C(c3ccccc3)c3ccccc3)CC2)=CC(=[N+]2CCCCC2)C1 | 1.52%
22 | O=C(c1[nH]ncc1-c1ccc(Cl)cc1)C1CO1 (centres undefined) | 12.5% (active)
23 | CC1CCN(C(=O)Cn2cc(C(=O)c3ccco3)c3ccccc32)CC1 | 0.41%
24 | O=C(Nc1ccc(OC(F)(F)F)cc1)c1ccc2c(c1)no[n+]2[O-] | 3.14%
25 | CC1=C(C(=O)OC2CCCCC2)C(c2cccnc2)n2ncnc2N1 (centres undefined) | 0%
26 | Cc1ccc(NC(=O)C(C)Sc2nnc(C3CC3)n2C2CC2)cc1S(=O)(=O)N1CCOCC1 (centres undefined) | -0.26%
27 | O=C1/C(=C/c2cccs2)SC(=S)N1C1CCS(=O)(=O)C1 (centres undefined) | -0.44%

Row | Compound | inhibition
28 | O=C(CNc1ccc(F)cc1F)NC(=O)NCc1ccco1 | -1.79%
29 | O=C(c1n[nH]c2c1CCC2)N1CCCC(Nc2cccc(F)c2)C1 (centres undefined) | 2.86%
30 | Cc1nn(C)c(C)c1Sc1ccccc1N | -0.51%
31 | O=C(COC(=O)Cn1[nH]c(=O)c2ccccc2c1=O)Nc1c(Cl)cccc1C(F)(F)F | -0.85%
32 | O=C(CCCN1C(=O)CCC1=O)Nc1ccc(Cl)c(C(F)(F)F)c1 | 2.75%
33 | COc1ccc(CNC(=O)CN(c2ccc(OC)c(Cl)c2)S(=O)(=O)c2ccc(C)cc2)cc1 | 0.77%
34 | O=C1Nc2cc(Cl)c(Cl)cc2N(O)N1c1cc(Cl)cc(Cl)c1 | -1%
35 | CCOC(=O)c1ccc(NC(=O)Cn2cnc3cc(C)c(C)cc32)cc1 | 21% (active)
36 | COc1ccccc1NC(=S)N1CCN(c2ccc(F)cc2)CC1 | -2.49%
37 | CC1CCCC(C)N1C(=O)CN1CCN(c2nc(-c3ccc(F)cc3)cs2)CC1 (centres undefined) | 1.81%
38 | O=C(COC(=O)c1ccc([N+](=O)[O-])o1)NC12CC3CC(CC(C3)C1)C2 | 2.74%
39 | O=C1c2ccccc2NC(c2ccc(-c3cccc(Cl)c3)o2)N1O (centres undefined) | 21.1% (active)
40 | Cn1ccc(=Nc2ccc(NC(=O)c3ccc(N=c4ccn(C)c5ccc([N+](=O)[O-])cc45)cc3)cc2)cc1 | 95.1% (active)
41 | O=C(C1=C(O)C(=O)N(CCOCCO)C1c1ccccn1)c1cccs1 (centres undefined) | -0.51%
42 | CCCc1nnc(SCC(=O)Nc2ccc(C(=O)OCC)cc2)o1 | 2.66%
43 | COc1ccc(C2/C=C\CN(CC(C)C)CC(=O)N2Cc2ccc(F)cc2)cc1 (centres undefined) | 2.22%
44 | CC(NC(=O)COC(=O)C1CCN(S(=O)(=O)c2ccccc2C(F)(F)F)CC1)c1ccccc1 (centres undefined) | 0.81%
45 | CCOc1cc(S(=O)(=O)NCc2ccc3c(c2)OCO3)ccc1F | 1.89%
46 | O=C(NCC#CCSc1nnc(-c2cccc3ccccc23)o1)c1cccs1 | 12.4% (active)
47 | Cc1ccc(S(=O)(=O)c2ccc(Cl)cc2)cc1S(=O)(=O)NC(C(=O)O)C(C)C (centres undefined) | 3.7%
48 | O=C1CCC(=O)N(O)CCCCCNC(=O)CCC(=O)N(O)CCCCCNC(=O)CCC(=O)N(O)CCCCCN1 | 35.8% (active)
49 | CCn1cc(C(=O)NCCO)c(=O)c2cc(F)c(N3CCN(C)CC3)cc21 | 98.8% (active)
50 | O=[N+]([O-])c1ccc(N=Cc2c(O)ccc3ccccc23)cc1 | 39.5% (active)
51 | COc1cccc(/C=N/Nc2ncc(C(F)(F)F)cc2Cl)c1O | 12.5% (active)
52 | CCCCCCn1cc(C(=O)O)c(=O)c2cc(F)c(N3CCCCC3)cc21 | -1.14%
53 | O=c1ccc2c(-c3ccccc3S(=O)(=O)O)c3ccc(O)c(O)c3oc-2c1O | 22.5% (active)
54 | Cc1c(C=O)c2ccccc2n1CC(=O)O | -5.83%
